Experimental data: PubChem BioAssay (NCI)
Compounds without any hit were thinned out: in the full panel of roughly 83,000, 20% have a hit.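 Negative percent growth values reflect cell death: -40 means 40% of the cells present at the start died, and -100 means all died.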 Active and inactive are the calls of the source. Rule for the calls: active = growth percent below 10; inactive = the rest.

Key:
Test in all cases: NCI-60 one-dose screen, 48 h (100 = growth as untreated, 0 = no growth, -100 = all killed)
NCI-H23 lung = settings: 10 µM unless noted
NCI-H322M lung = settings: 10 µM unless noted
HOP-62 NSCLC = settings: 10 µM unless noted
NCI-H460 lung = settings: 10 µM unless noted
HOP-92 NSCLC = settings: 10 µM unless noted
A549/ATCC NSCLC = settings: 10 µM unless noted
786-0 renal = settings: 10 µM unless noted
COLO 205 colon = settings: 10 µM unless noted
DU-145 prostate = settings: 10 µM unless noted
K-562 leukemia = settings: 10 µM unless noted
MALME-3M melanoma = settings: 10 µM unless noted
MDA-MB-231 breast = settings: 10 µM unless noted
RXF 393 renal = settings: 10 µM unless noted
SF-268 CNS = settings: 10 µM unless noted
SF-295 CNS = settings: 10 µM unless noted
SF-539 CNS = settings: 10 µM unless noted
UACC-257 melanoma = settings: 10 µM unless noted
M14 melanoma = settings: 10 µM unless noted
NCI-H522 lung = settings: 10 µM

Measured: growth

COc1cc(Cn2cc(F)c(=O)[nH]c2=O)cc(OC)c1
inactive: NCI-H23 lung 103% [50 µM] | NCI-H322M lung 99% [50 µM] | HOP-62 NSCLC 88.2% [50 µM] | NCI-H460 lung 103% [50 µM] | HOP-92 NSCLC 101% [50 µM] | A549/ATCC NSCLC 102% [50 µM] | 786-0 renal 97.5% [50 µM] | COLO 205 colon 117% [50 µM] | DU-145 prostate 114% [50 µM] | K-562 leukemia 95.6% [50 µM] | MALME-3M melanoma 108% [50 µM] | MDA-MB-231 breast 95.7% [50 µM] | RXF 393 renal 99.5% [50 µM] | SF-268 CNS 96.1% [50 µM] | SF-295 CNS 101% [50 µM] | SF-539 CNS 101% [50 µM] | UACC-257 melanoma 110% [50 µM] | M14 melanoma 100% [50 µM]

Cc1c(C(=O)Nc2nc(-c3ccccc3)cs2)nnn1-c1cccc2ccccc12
inactive: NCI-H23 lung 33% [50 µM] | NCI-H322M lung 84.6% [50 µM] | HOP-62 NSCLC 87.9% [50 µM] | NCI-H460 lung 56.4% [50 µM] | HOP-92 NSCLC 70.7% [50 µM] | A549/ATCC NSCLC 43.9% [50 µM] | 786-0 renal 79.8% [50 µM] | COLO 205 colon 69.1% [50 µM] | DU-145 prostate 64.7% [50 µM] | K-562 leukemia 30.5% [50 µM] | MALME-3M melanoma 55.4% [50 µM] | MDA-MB-231 breast 68.7% [50 µM] | RXF 393 renal 89.1% [50 µM] | SF-268 CNS 72.5% [50 µM] | SF-295 CNS 37.2% [50 µM] | SF-539 CNS 69.2% [50 µM] | UACC-257 melanoma 44.9% [50 µM] | M14 melanoma 64.7% [50 µM]

CCN1CCN(c2ccc(Nc3ncc4ccc5ncn(C(C)C)c5c4n3)nc2)CC1
inactive: HOP-92 NSCLC 13.9%
active: NCI-H23 lung -26.1% | NCI-H322M lung 1.51% | HOP-62 NSCLC -7.69% | NCI-H460 lung -30.3% | A549/ATCC NSCLC 9.87% | 786-0 renal 9.21% | COLO 205 colon -40.4% | DU-145 prostate -22.7% | K-562 leukemia 9.12% | MALME-3M melanoma -34% | MDA-MB-231 breast 0.653% | RXF 393 renal -85.4% | SF-268 CNS -34.2% | SF-295 CNS -17.8% | SF-539 CNS -75.8% | UACC-257 melanoma 0.866% | M14 melanoma -23.8%

O=C1c2ccccc2-c2nnc(-c3ccc(Br)cc3)cc21
active: A549/ATCC NSCLC 1.3% | MALME-3M melanoma -3.82%
inactive: NCI-H23 lung 47% | NCI-H322M lung 86.8% | HOP-62 NSCLC 56.3% | NCI-H460 lung 81.6% | HOP-92 NSCLC 78.6% | 786-0 renal 82.3% | COLO 205 colon 99.7% | DU-145 prostate 55.8% | K-562 leukemia 16.5% | MDA-MB-231 breast 14.1% | RXF 393 renal 33.7% | SF-268 CNS 59.3% | SF-295 CNS 13.6% | SF-539 CNS 56.7% | UACC-257 melanoma 52.6% | M14 melanoma 37.2%

CCC12CCC3c4ccc(O)cc4CCC3C1CC(O)C2O (stereo not drawn)
inactive: NCI-H23 lung 68% | NCI-H322M lung 102% | HOP-62 NSCLC 83.2% | NCI-H460 lung 88% | HOP-92 NSCLC 72.3% | NCI-H522 lung 37.4% | A549/ATCC NSCLC 61.7% | 786-0 renal 92.5% | DU-145 prostate 103% | K-562 leukemia 23.7% | MALME-3M melanoma 70.1% | RXF 393 renal 98.6% | SF-268 CNS 103% | SF-295 CNS 58.1% | SF-539 CNS 80.6% | UACC-257 melanoma 67.4% | M14 melanoma 55%

COc1cc(-c2nc(SC(C)C)nc(Nc3ccccc3C)c2C#N)cc(OC)c1OC
inactive: NCI-H23 lung 105% | NCI-H322M lung 106% | HOP-62 NSCLC 104% | NCI-H460 lung 107% | HOP-92 NSCLC 110% | A549/ATCC NSCLC 101% | 786-0 renal 108% | COLO 205 colon 117% | DU-145 prostate 113% | K-562 leukemia 98.6% | MALME-3M melanoma 104% | MDA-MB-231 breast 102% | RXF 393 renal 120% | SF-268 CNS 106% | SF-295 CNS 102% | SF-539 CNS 103% | UACC-257 melanoma 113% | M14 melanoma 104%

Cc1c(C)n(CC(O)CNC2CCCCC2C)c2ccccc12 (stereo not drawn)
active: NCI-H23 lung -19.7% | HOP-62 NSCLC -71.3% | HOP-92 NSCLC -60% | A549/ATCC NSCLC -31.4% | 786-0 renal -84.7% | COLO 205 colon -84.7% | DU-145 prostate -67.2% | K-562 leukemia 4.09% | MALME-3M melanoma -64.1% | MDA-MB-231 breast -9.38% | RXF 393 renal -90.2% | SF-268 CNS -42.5% | SF-295 CNS -45.7% | SF-539 CNS -87.3% | UACC-257 melanoma -75.8% | M14 melanoma -59.4%
inactive: NCI-H322M lung 31.7% | NCI-H460 lung 11.2%

COC(=O)c1c2c(c(C)[n+]([O-])c1C)C(=O)C=C(NCc1ccc(F)cc1)C2=O
active: NCI-H23 lung -46.2% | NCI-H322M lung -6.43% | HOP-62 NSCLC -6.11% | NCI-H460 lung -0.65% | HOP-92 NSCLC -41.1% | NCI-H522 lung -15.1% | A549/ATCC NSCLC -22.7% | 786-0 renal 5.86% | DU-145 prostate -90.6% | K-562 leukemia 1.64% | MALME-3M melanoma -97.8% | MDA-MB-231 breast -29.3% | RXF 393 renal -22.2% | SF-268 CNS -1.99% | SF-295 CNS -80% | SF-539 CNS -91.2% | UACC-257 melanoma -87.2% | M14 melanoma -69.3%
